“And” between values parts separate entries of the source, which are not always exact repeats. Identical values can stand only once. About 79,000 compounds went through this panel and 15% of them were active in at least one assay; those are over-represented in the sample as a whole. A number with no mark means an inactive call. The source made the active and inactive calls. No stated cut-off is given here; in the data, active means growth inhibition above about 70%; inactive means the rest.
Tests used:
[1] = NCI Yeast Anticancer Drug Screen. Data for the rad50 strain (AID 155);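 further: 0% = growth of vehicle-only cultures of the same strain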; settings: S. cerevisiae rad50 strain growth inhibition, active compounds read high; at 50.0 µM unless noted
Summary of the method: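 Inhibition values express reduced yeast growth in compound-treated cultures relative to vehicle-treated controls.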

[2] = NCI Yeast Anticancer Drug Screen. Data for the mec2-1 strain (AID 157); settings: S. cerevisiae mec2-1 strain, active compounds read high; at 50.0 µM unless noted
Summary of the method: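 Yeast mec2-1 mutant treated with compound. Readout: growth inhibition vs vehicle controls.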

[3] = NCI Yeast Anticancer Drug Screen. Data for the sgs1 mgt1 strain (AID 161);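 further: 0% = growth of cultures given vehicle only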; settings: S. cerevisiae sgs1 mgt1 strain, active compounds read high; at 50.0 µM unless noted
Summary of the method: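 Test agents were incubated with a DNA-repair-mutant yeast strain. Growth was then read and compared against vehicle-treated controls.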

[4] = NCI Yeast Anticancer Drug Screen. Data for the cln2 rad14 strain (AID 165);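 further: 0% = growth equal to vehicle treated cultures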; settings: S. cerevisiae cln2 rad14 strain, active compounds read high; at 50.0 µM unless noted
Summary of the method: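 cln2 rad14 yeast strain; compound exposure; growth inhibition read vs vehicle controls.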

[5] = NCI Yeast Anticancer Drug Screen. Data for the bub3 strain (AID 167); settings: S. cerevisiae bub3 mutant strain, active compounds read high; at 50.0 µM unless noted
Summary of the method: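 Steps: expose the mutant yeast strain to compound; grow alongside vehicle-treated cultures; measure growth; express inhibition against the vehicle cultures.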

[6] = NCI Yeast Anticancer Drug Screen. Data for the mlh1 rad18 strain (AID 175); settings: S. cerevisiae mlh1 rad18 strain growth inhibition, active compounds read high; at 50.0 µM unless noted
Summary of the method: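 Yeast w/ defined DNA-repair lesions; compound exposure; growth vs vehicle controls → % inhibition.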

| SMILES | growth inhibition [1] | growth inhibition [2] | growth inhibition [3] | growth inhibition [4] | growth inhibition [5] | growth inhibition [6] |
| --- | --- | --- | --- | --- | --- | --- |
| COc1cc(C(C)=O)ccc1OCOc1ccc(C(C)=O)cc1OC | -4.65% | -23.6% | -3.7% | -43% | 5.95% | -5.55% |
| O=C(O)CS(=O)c1ccc2c3c(cccc13)C(=O)c1ccccc1-2 (stereo not given) | 14.7% | -12.5% | -38.5% | -0.05% | -30.8% | 1.7% |
| NCCNCCNCCN | -12.4% and -8.1% | -7.65% and -20.7% | 3.1% | -28.9% | -5.35% | -19.4% and 29.1% |
| Nc1cc(S(=O)(=O)O)cc2cc(S(=O)(=O)O)cc(S(=O)(=O)O)c12 | -31.6% | -51% | -29.6% | -144% | -17.5% | 23.4% |
| NNC(=O)c1c(O)ccc2ccccc12 | 19.2% | -28.1% | 23.4% | 20.2% | -4.2% | 12.6% |
| O=C(C[n+]1ccccc1CO)c1ccc(-c2ccccc2)cc1 | 26.2% | -6.4% | 17.2% | -4.85% | 6.5% | 5.4% |
| CCCCN(CCCC)CC(C(=O)Nc1ccc([N+](=O)[O-])cc1[N+](=O)[O-])/C(C)=N\NC(=O)c1ccncc1 (stereo not given) | 22.7% | -3.65% | 11.8% | -65.1% | 2.55% | 18.1% |
| CCC(CN)C(F)(F)C(F)(F)C(F)(F)F (stereo not given) | 4.65% | -12.2% | -5.45% | 2.7% | 8.3% | 6.05% |
| COC(=O)c1cccc(C(=O)OC)c1 | -33.1% and 14.2% | -3.45% and -1.6% | -14.4% and 18.8% | 5.2% and -1.7% | -1.9% and 19.4% | 3.75% and 15.4% |
| N#Cc1c[nH]c(=O)[nH]c1=O | -25.3% | -25.4% | -13.4% | 2.15% | 1.85% | -45.6% |
| O=C1c2ccccc2C(=O)N1CCCCCCCCCCN1C(=O)c2ccccc2C1=O | 33% | -10.3% | 17.3% | 2.75% | -3.75% | -7.15% |
| CCOC=Nc1ccc(-n2cnc3c(Cl)ncnc32)cc1C | 1.1% | -4.45% | -16.6% | -6.2% | -1% | -17.2% |
| COc1cc(Nc2cnc3cc(C(F)(F)F)ccc3n2)cc(OC)c1OC | 16.9% | 0.95% | 21.9% | 12.2% | -14.1% | -1.55% |
| CSc1nc(N)c2cnn(Cc3ccccc3)c2n1 | 28.4% | 12.5% | 34% | 8.95% | 31.4% | 31.4% |
| CCC(C)(C)c1ccc(C(=O)OC)o1 | 4.1% | 16.2% | -5.55% | -13.3% | -7.3% | -13.8% |
| CC1(O)CC(=O)c2c(cc3ccc(-c4c5c(c(O)c6c(O)cccc46)C(=O)CC(C)(O)C5)c(O)c3c2O)C1 (stereo not given) | 54.1% | 48.1% | 35.5% | 23.8% | 19.7% | 9.95% |
| NC(=O)NCCCC(N)C(=O)O (stereo not given) | 7.7% and -23.9% | -16.2% and -16.6% | -5.85% and -13.1% | -2.4% and 2.9% | 9.45% and -39.5% | -10.4% and -14.9% |
| CN(C)C(=NN=C(N(C)C)N(C)C)N(C)C | 12.2% | -4.2% | 0.05% | -39% | -5.85% | 1.5% |
| CCOC(=O)CC(=O)Cc1ccccc1 | -23.3% | -16.6% | -6.25% | -43.8% | -13.2% | -19.1% |
| O=C(O)COc1ccc(F)cc1F | -22.5% | -3.05% | 1.65% | -31.4% | 0.95% | -16.4% |

| SMILES | growth inhibition [1] | growth inhibition [2] | growth inhibition [3] | growth inhibition [4] | growth inhibition [5] | growth inhibition [6] |
| --- | --- | --- | --- | --- | --- | --- |
| Cc1cc(O)c(C)cc1O | 16.1% | 5.5% | -2.85% | 6.5% | -7.95% | 21.6% |
| COc1ccc(C(=O)C(CN(C)C)CN(C)C)c(OC)c1 | 30.6% | 30.8% | 57% | 32.9% | 30.8% | 64.2% |
| O=C(N/N=C/c1ccc(O)cc1)C(c1ccccc1)N1CCCCC1 (stereo not given) | 5.85% | -7.05% | -7.4% | -18.8% | 3.05% | -5.3% |
| CCCCCCCCOC(=O)NC1c2ccccc2Oc2c(C)cccc21 (stereo not given) | 1.7% | 5.9% | 9.45% | -30.1% | -3.05% | 12.9% |
| CC(CO)Cc1ccccc1 (stereo not given) | -1.85% | -12.8% | -11.2% | 7.45% | -3.7% | -9.7% |
| O=C(CC1C(=O)Nc2ccccc2S1=O)Nc1cc(Cl)ccc1Cl (stereo not given) | -14.9% | -24.2% | 3.1% | 8.15% | -4.6% | -6.1% |
| COc1nc(NC2OC(CO)C(O)C(O)C2O)c(C(=O)CCl)c(=O)n1C (stereo not given) | 3.9% | 4.2% | -15.8% | -7.45% | -3.4% | 4.05% |
| OC(Cc1ccc2ccccc2n1)(C(F)(F)F)C(F)(F)F | -53.8% | -43.6% | -37.4% | -3.85% | -29.9% | -21.8% |
| CC(C)c1ccc(C2NC(c3ccccc3)c3c(ccc4ccccc34)O2)cc1 (stereo not given) | 36.9% | -4.85% | 6.1% | 0.5% | -1.6% | -1.65% |
| CC(=O)O[C@@H]1C(=O)C=C(C)[C@@H]2[C@@H](OC(=O)C=C(C)C)[C@H]3OC(=O)C[C@H]4[C@@H](C)[C@@H](O)[C@]5(O)OC[C@]34[C@H]5[C@@]12C | 87.4% (active) | 71.5% (active) | 71.8% (active) | 88.5% (active) | 79.5% (active) | 91.8% (active) |
| CCOC(=O)C1=C(C)O/C(=C/c2cccc(Cl)c2)C1=O | 42% | 35.2% | 31.1% | 45.9% | 47% | 56.1% |
| COc1c2c(c(OC)c3c(=O)cc(C/C(=N/NC(=O)C[n+]4ccccc4)C(=O)Nc4cc(C)ccc4C)oc13)OCO2 | -13.4% | -6.65% | -18.1% | 5.6% | -3.15% | -0.3% |
| COc1ccc(-c2nnc(N)s2)cc1OC | 16.4% | 2.7% | 2.8% | -1.6% | -7.05% | 6.35% |
| CN1C(=O)C/C(=C/[N+](=O)[O-])c2ccccc21 | 3.5% | -1.05% | 4.2% | 8.05% | 3.3% | -18.9% |
| OC(COc1cccc(C(F)(F)F)c1)CN1CCN(c2ccc(F)cc2)CC1 (stereo not given) | 86.8% (active) | 88% (active) | 96.3% (active) | 88.5% (active) | 86.4% (active) | 92.2% (active) |
| CCC1(CC)C(=O)NN(C(=O)c2ccc(Cl)cc2)C1=O | -4.9% | -22.9% | 28.4% | 7.15% | -5.6% | -37.5% |
| O=C(O)CCCl | -8.95% and -10.8% | 7.65% and -16.2% | 25.1% and -18.3% | -27.1% and -34.2% | -6.1% and -0.9% | 29.3% |
| CC(C#N)C(=O)O (stereo not given) | -3.55% | -5.85% | -15.7% | -8.15% | -8.15% | -18.5% |
| O=S(=O)(O)c1cc(N=[N+]([O-])c2ccc(N=Nc3ccccc3)cc2S(=O)(=O)O)ccc1/C=C/c1ccc(N=[N+]([O-])c2ccc(N=Nc3ccccc3)cc2S(=O)(=O)O)cc1S(=O)(=O)O | 28.6% | 11.9% | 9.8% | 7.15% | 0.8% | 50.4% |
| Cc1ccc(C(=O)O)cc1 | 2.95% | -17% | 0.65% | -15.6% | 8.85% | -2.2% |
